Potency data for 33 molecules are collected here from PubChem BioAssay AID1030 (National Center for Advancing Translational Sciences (NCATS), 2008).

Molecules are shown by their SMILES. Hit rate of the full screen: of about 220,000 compounds, about 16,000 (7.3%) were called active. Where a call stands in place of a potency, no number is given. About 25% were inconclusive and are not listed. This is one part of a sample in which actives are shown more often than they occur. The call rests on the fitted dose curve; in most records, active means well fitted inhibition curve with a large enough effect (not every such curve was filed as active); inconclusive means small, poorly fitted or top-dose-only effect, or another doubt; inactive means no such curve, though single readings can be large or run the other way.
Potency means the concentration at half of the fitted maximal effect.

The assay deals with Aldehyde dehydrogenase 1A1 (Homo sapiens) (UniProt P00352). The assay can be described thus: qHTS Assay for Inhibitors of Aldehyde Dehydrogenase 1 (ALDH1A1). As to conditions: Purified ALDH1A1, NADH fluorescence, propionaldehyde substrate; series mostly up to 75.3 µM. In general terms: qHTS replaces the single test concentration by a dilution series.
Aldehyde dehydrogenase 1A1 (Homo sapiens), sequence (P00352 whole entry, looked up): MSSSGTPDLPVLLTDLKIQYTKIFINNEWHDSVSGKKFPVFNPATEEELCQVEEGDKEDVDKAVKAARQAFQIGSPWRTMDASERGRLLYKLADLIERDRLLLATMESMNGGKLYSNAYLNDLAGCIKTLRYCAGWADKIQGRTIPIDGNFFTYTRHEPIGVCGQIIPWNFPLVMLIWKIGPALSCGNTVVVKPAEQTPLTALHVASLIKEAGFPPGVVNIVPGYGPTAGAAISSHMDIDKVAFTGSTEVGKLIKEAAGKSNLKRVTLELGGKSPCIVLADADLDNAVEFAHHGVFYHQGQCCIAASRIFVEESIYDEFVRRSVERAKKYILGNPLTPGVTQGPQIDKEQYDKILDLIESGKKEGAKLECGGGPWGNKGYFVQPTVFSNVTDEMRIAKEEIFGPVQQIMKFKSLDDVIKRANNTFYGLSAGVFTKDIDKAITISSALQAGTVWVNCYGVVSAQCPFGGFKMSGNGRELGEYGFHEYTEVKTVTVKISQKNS
On to `CNC(=O)C(=O)N/N=C/c1ccccn1`, for which the Potency entry is “inactive”.

As for `CC1CCCN(C(=O)c2ccc3c(c2)C(=O)N(CCC2=CCCCC2)C3=O)C1` (stereo not drawn), the Potency was 0.501 µM (active).

Regarding `O=C(NC(=O)N1CCOCC1)c1ccccc1`, the Potency entry is “inactive”.

As to `O=C(c1cccc(F)c1)N1CCC(O)(c2cccnc2)CC1`, the Potency result was “inactive”.

`CC(C)(C)C1CCc2c(sc3nc(SCC(N)=O)nc(N)c23)C1` (stereo not drawn): the Potency entry was “inactive”.

With `COC(=O)c1c(NC(=O)CN2C(=O)NC(CCc3ccccc3)C2=O)sc2c1CCCCC2` (stereo not drawn), the Potency was 20 µM (active).

As for `Cc1ccc(S(=O)(=O)NCCSc2ccccc2)cc1[N+](=O)[O-]`, the Potency was 7.08 µM (active).

As to `COC(=O)C1=C(C(=O)c2ccc(C)cc2)C(c2ccccc2)n2nnnc2N1` (stereo not drawn), the Potency was 7.08 µM (active).

Turning to `S=c1[nH]nc(SCc2ccccc2Cl)c2[nH]cnc12`, the Potency was 0.0316 µM (active).

Take `Nc1ccccc1N`: the Potency entry was “inactive”.

For `COc1cc([C@H](Cc2ccccc2)NC(C)=O)oc(=O)c1`, the Potency result was “inactive”.

Consider `Cc1cc(=O)[nH]c(=S)[nH]1`, for which the Potency result is “inactive”.

For `CC(C)CC(=O)NC(=S)Nc1ccc(F)cc1F`, the Potency entry is “inactive”.

For the molecule `Cc1c(NC(=O)CSc2nnnn2-c2ccc(C(=O)O)cc2)c(=O)n(-c2ccccc2)n1C`, the Potency entry is “inactive”.

In the case of `CCCN1CCN(CCCNC(=O)CN2C(=O)COc3ccccc32)CC1`, the Potency entry is “inactive”.

Regarding `CCOc1ccc(NS(=O)(=O)c2ccc(OCC(=O)NCCCOC)cc2)cc1`, the Potency entry was “inactive”.

Turning to `COCCCNC(NC(=O)c1ccc(OC)cc1)C(Cl)(Cl)Cl` (stereo not drawn), the Potency entry was “inactive”.

Turning to `COc1cccc2c1OCC1COc3c(c(=O)n(C)c(=O)n3C)C21` (stereo not drawn), the Potency entry was “inactive”.

Regarding `CN1CCN(S(=O)(=O)c2cccc(C(=O)N3CCc4ccccc43)c2)CC1`, the Potency entry is “inactive”.

For the molecule `N#Cc1ccc(C(c2nnnn2CCc2ccccc2)N2CCCCCC2)cc1` (stereo not drawn), the Potency result was “inactive”.

`O=C(Cc1ccccc1)NNC(=O)C1CCN(c2ncccn2)CC1`: the Potency result is “inactive”.

For the molecule `Clc1ccc(CN2CCN(/N=C/c3cccnc3)CC2)cc1`, the Potency result is “inactive”.

Take `Cc1ccc(C(=O)NCCNC(=O)c2ccccc2)cc1`: the Potency result was “inactive”.

In the case of `CCOC(=O)c1oc2c(CN3CCN(CCO)CC3)c(O)c(CC)cc2c(=O)c1-c1nc2ccccc2s1`, the Potency was 28.2 µM (active).

On to `Cc1cc(Cl)ccc1C(=O)C1CCCN(C(=O)CCN2CCCO2)C1` (stereo not drawn), for which the Potency entry is “inactive”.

As for `CCOC(=O)c1sc(NC(=O)CSc2nc(C)cc(C(F)(F)F)n2)c(C#N)c1C`, the Potency was 2.24 µM (active).

For `COc1ccc(S(=O)(=O)NCC2CCCN(C(=O)c3occc3C)C2)cc1` (stereo not drawn), the Potency was 4.47 µM (active).

Take `COc1ccccc1C(=O)NNC(=O)c1ccc(NC(=O)c2ccccc2)cc1`: the Potency entry is “inactive”.

Turning to `Cc1cc(C)cc(NC(=S)NCc2ccc(F)cc2)c1`, the Potency result was “inactive”.

`CCc1ccc(C(=O)OCC(=O)NCC(F)(F)F)cc1`: the Potency entry is “inactive”.

For the molecule `Brc1ccc2ncnc(NCc3cccnc3)c2c1`, the Potency result is “inactive”.

On to `OCCC1CN(Cc2ccc(Oc3ncccn3)cc2)CCN1CCc1ccccc1` (stereo not drawn), for which the Potency result was “inactive”.

As for `Cn1ncc(N2CCN(S(=O)(=O)c3ccc(Br)cc3)CC2)c(Cl)c1=O`, the Potency result is “inactive”.
